# Test results reported in ChEMBL document CHEMBL1157539, “Thousands of chemical starting points for antimalarial lead identification” (Nature, 2010).
# Test system: HepG2
# Assay: GSK_TCMDC: Percent inhibition of human HepG2 cell line. Test compounds present at 10uM.
# Type: functional
row,SMILES,Inhibition
1,CCOc1ccc(OCC(=O)Nc2nc(-c3ccc(OC)cc3)c(C)s2)cc1,0%
2,Nc1nc(N)c2c(ccc3c2ccn3CCCC(F)(F)F)n1,66%
3,CC(C)c1ccc(-c2nc3cc(Cl)cnc3[nH]2)cc1,3%
4,Cc1nc(C)c(-c2ccc(Cl)cc2Cl)c(O)c1Br,3%
5,COc1ccc(C(C(=O)NC2CCN(C[C@H](O)c3ccnc4ccc(OC)cc34)CC2)N2CCN(c3ccc([N+](=O)[O-])cc3)CC2)cc1 (stereo not given in full),17%
6,COc1ccc(S(=O)(=O)N(CC(=O)NN=C(C)c2cccs2)c2cc(C)cc(C)c2)cc1OC,12%
7,C[C@H](Cc1ccc(OCCCCCCOc2ccc(C[C@@H](C)N[C@H](C)c3ccccc3)cc2)cc1)NC[C@H](O)c1cccc(Cl)c1.Cl,99%
8,COc1cccc(CN2CCC3(CC2)CN(C(=O)Nc2ccc(Cl)c(Cl)c2)C3)c1,29%
9,CNC(=O)c1nc(-c2ccccc2)[nH]c1NC(C)=O,0%
10,O=C(N[C@@H](Cc1ccccc1)C(=O)NCc1cccc2ccccc12)c1ccc(O)c(-c2ccc(Cl)c(Cl)c2)c1,0%
11,I.N=C(N)NCC=C(c1ccccc1)c1ccccc1,9%
12,CCCOc1ccc2ccccc2c1CNCCCCCCNCc1c(OCCC)ccc2ccccc12.CS(=O)(=O)O,100%
13,COc1ccc(NC(=O)[C@H](Cc2ccccc2)Nc2cc(C)nc(NCCc3ccccc3OC)n2)cc1.O=C(O)C(F)(F)F,10%
14,Cc1sc(C)c(CNCCCNc2cc(=O)c3ccccc3[nH]2)c1Br.Cl,0%
15,Cc1cccc2nc(-c3ccc(-c4ccc(CN5CCN(CC6CCCN(C)C6)CC5)cc4)s3)[nH]c12.O=C(O)C(F)(F)F (stereo not given),63%
16,COc1ccc(-c2ccc(NC(=O)c3ccc(C#N)cc3)cc2)cc1CN1CCCC1.O=C(O)C(F)(F)F,40%
17,CC(C)(C)c1nn(-c2ccccc2)c2[nH]c(=O)c(CNCCc3ccccc3)cc12,0%
18,COc1cc(NCC(CN)Cc2ccc3c(c2)OCO3)nc2ccccc12.Cl (stereo not given),41%
19,Cc1cccc2nc(-c3ccc(-c4cccc(NC(=O)Cc5c[nH]cn5)c4)cc3)[nH]c12,13%
20,Cc1c(Cn2nc(Cl)c(N3CCNCC3)cc2=O)cccc1NC(=O)Nc1ccc(-c2ccccc2)cc1.O=C(O)C(F)(F)F,96%

row,SMILES,Inhibition
1,Cc1cc(N(C)C)nc(Nc2ccc(NC(=O)CCc3ccccc3)cc2)n1,20%
2,COc1ccc(-c2ccc(NC(=O)c3ccc(Cl)cc3)cc2)cc1CN(C)CCO.O=C(O)C(F)(F)F,43%
3,COc1ccc2nccc(N3CCC(NCc4ccc5c(n4)NC(=O)CS5)CC3)c2n1,14%
4,CC[C@H](NC(=O)c1c(CN2CCC(N3CCCCC3)CC2)c(-c2ccccc2)nc2c(Cl)c(O)ccc12)c1ccccc1.Cl,0%
5,CCn1c2ccccc2c2cc(C=NN=c3cc(C)[nH]c4ccccc34)ccc21,19%
6,COc1ccc(Nc2nccc(NCCNC(=O)Nc3ccccc3F)n2)cc1,4%
7,CS(=O)(=O)c1ccc(CCNCc2ccc(-c3ccc(CN(C(=O)C4CCCC4)C4CCN(Cc5ccccc5)CC4)cc3)nc2)cc1.O=C(O)C(F)(F)F,24%
8,CNC(=O)c1cc(NCCCNCc2ccc(Cl)c(C(F)(F)F)c2)nc2ccccc12.Cl,25%
9,COc1ccc(NC(=O)/C=C/c2ccccc2Cl)cc1OCCN1CCC(NCc2ccccc2)CC1,28%
10,CNCCNCc1cccc(-c2ccc(-c3nc4cccc(C)c4[nH]3)s2)c1.O=C(O)C(F)(F)F,10%
11,COc1ccccc1N1CCN(CCCCN(C(=O)Nc2cccc(Cl)c2)C(=O)Nc2cccc(Cl)c2)CC1.Cl,4%
12,N#Cc1ccc(CN2CCC(Oc3ccc(NC(=O)c4cccs4)cc3Cl)CC2)cc1.O=C(O)C(F)(F)F,26%
13,N#Cc1ccc(C(=O)Nc2cccc(-c3ccc(CN4CCCC4)cc3)c2)cc1.O=C(O)C(F)(F)F,13%
14,O=C(Nc1ccc(OC2CCN(Cc3ccc(F)cc3)C2)c(Cl)c1)c1ccoc1.O=C(O)C(F)(F)F (stereo not given),13%
15,Cl.FC(F)(F)c1ccc2c(NCCc3ccccc3)ccnc2c1,14%
16,CSc1ccc(NC(=O)Nc2cc(C)nc3ccccc23)cc1Br,7%
17,O=C(Nc1cc(Cl)cc(Cl)c1)N[C@H]1CCN(CCCCCNC(=O)C2CC2c2ccc(Cl)c(Cl)c2)C1 (stereo not given in full),49%
18,Cc1ccccc1CN1CCCN(Cc2ccc(C(=O)Nc3ccc(C(C)(C)C)cc3)cc2)CC1.O=C(O)C(F)(F)F,52%
19,c1ccc(C23NC(=Nc4nc5ccccc5[nH]4)NC2(c2ccccc2)NC(=Nc2nc4ccccc4[nH]2)N3)cc1 (stereo not given),2%
20,O=C(/C=C/c1ccc(Cl)c(Cl)c1)NCCCCCN1CCC(NC(=O)Nc2ccccc2F)CC1,14%
